The list is not random: actives were taken first. Their share in the collection is about 2.9%.
Hsp70 act: Hsp70 transcriptional activators, primary screen, cell-based, HeLa, Hsp70 promoter luciferase, luminescence, 10 µM; HeLa Hsp70 promoter luciferase reporter; scaled: vehicle 0, proteasome-inhibitor control 100%; activation, % at 10 µM; actives 0.04% (n = 200,000); AID 1203, 2008;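 active = activation above the mean across all tested compounds plus 3 SD, cutoff set per campaign, cut at about 5.5% in these data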
S1P3 antagonist: S1P3 receptor antagonists, primary screen, cell-based; Sphingosine 1-phosphate receptor 3 (Homo sapiens), Q99500; CHO S1P3 NFAT-BLA reporter, FRET fluorescence, antagonist mode; inhibition, % at 4.98 µM; actives 0.27% (n = 170,000);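 active = inhibition above the plate cutoff, the mean inhibition of test wells on that plate plus 3 SD, cut at about 28% in these data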;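 note: cells challenged with S1P at its EC80 of 0.8 µM; blue over green emission ratio from cleaved BLA substrate after 4 h stimulation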
S1P4 antagonist: S1P4 receptor antagonists, primary screen, cell-based. inhibition, % at 4.98 µM. S1P4-expressing cells, antagonist mode, reporter read-out. actives 0.26% (n = 220,000). Sphingosine 1-phosphate receptor 4 (Homo sapiens), O95977. AID 1510, 2009; in the data active = inhibition above about 29%
Target sequence (O95977 whole entry, looked up): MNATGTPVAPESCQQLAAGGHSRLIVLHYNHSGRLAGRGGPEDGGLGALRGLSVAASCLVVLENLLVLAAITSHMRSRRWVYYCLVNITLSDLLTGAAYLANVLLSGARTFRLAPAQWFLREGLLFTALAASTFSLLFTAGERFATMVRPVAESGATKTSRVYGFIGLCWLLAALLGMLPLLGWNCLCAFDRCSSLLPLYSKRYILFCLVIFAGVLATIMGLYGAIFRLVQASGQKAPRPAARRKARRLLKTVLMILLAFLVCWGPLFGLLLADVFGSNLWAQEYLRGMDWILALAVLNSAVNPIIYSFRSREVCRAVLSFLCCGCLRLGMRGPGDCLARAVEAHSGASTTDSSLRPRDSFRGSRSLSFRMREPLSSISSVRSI
HSF1 inh: HSF1 inhibitors in luciferase reporter cells, primary screen, cell-based, NIH3T3, luminescence; NIH3T3-HGL HSE-luciferase, MG132-induced, luminescence 8 h; active compounds read low; activity change, negative = inhibition, % at 7.5 µM (by protocol); actives 0.77% (n = 300,000); AID 2098, 2009;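 active = more than half of replicate wells show activity change below -50%, luminescence cut by over half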;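 note: luciferase reports HSF-1 transcriptional activity via heat shock element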
HSF1 activator: HSF-1 activators, primary screen, NIH3T3-HGL cells, MG132 stress, luminescence, single point | actives 1.7% (n = 300,000) | activation, % at 9 µM | NIH3T3-HGL HSF-1 luciferase reporter, 8 h; 100% = twice DMSO control signal | AID 504408, 2011;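 active = mean replicate activation of at least 50% with a set share of replicates each reaching 50%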
S1P4 ag: S1P4 receptor agonists, primary screen, cell-based | Sphingosine 1-phosphate receptor 4 (Homo sapiens), O95977 | S1P4-expressing cell line, agonist reporter assay | activation, % at 4.98 µM | actives 0.35% (n = 220,000) | AID 1509, 2009; in the data active = activation above about 11%
S1P4 agonist cf: S1P4 receptor agonists, retest, confirmation, cell-based, high throughput; actives 7% (n = 740); activation, % at 4.98 µM; S1P4 agonist cell-based reporter assay; AID 1523, 2009; shares compounds with S1P4 ag; in the data active = activation above about 12%
S1P1 ag: S1P1 receptor agonists, human, counter-screen for S1P4 agonist project, cell-based; AID 1563, 2009; S1P1 agonist cell-based assay, activation; actives 4% (n = 740); activation, % at 4.98 µM; shares compounds with S1P4 ag; in the data active = activation above about 21%
Numbers stand for hits; - = inactive; ? = inconclusive; . = no result shown.

SMILES	Hsp70 act	S1P3 antagonist	S1P4 antagonist	HSF1 inh	HSF1 activator	S1P4 ag	S1P4 agonist cf	S1P1 ag
O=C(Nc1ncc(Cc2cccc(Cl)c2)s1)c1cccs1	-	.	-	-	-	-	.	.
COc1ccc(NC(=O)CN2C(=O)COc3ccc(S(=O)(=O)N4CCCCC4)cc32)c(OC)c1	.	.	.	-	-	.	.	.
C=CCn1c(=N)c(C(=O)NCCCOC)cc2c(=O)n3ccccc3nc21	-	-	-	-	-	11	-	-
COc1ccc(CC(=O)Nc2nnc(C(C)(C)C)s2)cc1OC	-	-	-	-	-	32	-	-
COc1ccc(N2CCN(S(=O)(=O)c3cc4c(cc3C)NC(=O)CO4)CC2)cc1	.	.	.	-	-	.	.	.
Cc1cc(C)n(-c2nc3ccccc3nc2N2CCCC2)n1	-	.	-	-	-	87	-	-
O=C(Nc1cccc2ccccc12)OCc1cncs1	-	-	-	-	-	-	.	.
O=C(COC(=O)C1(c2ccc(Cl)cc2)CCCC1)Nc1ncc(C(F)(F)F)cc1Cl	-	-	-	-	-	29	-	-
O=C(c1cccs1)N1CCC(c2nc3c(nnn3Cc3ccccc3Cl)c(=O)[nH]2)CC1	.	.	.	-	-	.	.	.
C=CCn1c(SCC(=O)NC2CCCC2)nc2c([nH]c3ccccc32)c1=O	.	.	.	-	-	.	.	.
O=C(CCC1CCCCC1)Nc1nccs1	-	-	-	-	-	125.5	-	-
O=C(CNC(=O)c1ccc(F)cc1)N/N=C/c1cn[nH]c1-c1ccccc1	-	-	-	-	-	16	-	-
COc1nc(N2CCCC2)nc(-n2cc(-c3ccccc3)nn2)n1	.	-	.	.	.	.	.	.
COc1ccc(NCC(=O)N/N=C2\CCCC(C)C2)cc1 (stereo unspecified)	-	-	-	-	-	23	-	-
COc1cc(-c2nnc(NC(=O)CS(=O)(=O)c3ccc(C)cc3)o2)cc(OC)c1OC	.	.	.	-	-	.	.	.
O=C(O)/C(=C\c1ccco1)NC(=O)c1cccc2ccccc12	-	.	-	-	-	-	.	.
COc1ccc(-n2cc(CNCCc3cscn3)c(-c3ccccc3Cl)n2)cc1	-	-	-	-	59	112	-	-
CNc1nc2ccccc2n1CC(=O)c1ccccc1	.	.	.	-	-	.	.	.
C[C@@H](NC(=O)[C@@H]1Cc2ccccc2CN1C(=O)OC(C)(C)C)C(=O)NCC1CCCO1 (stereo partly specified)	.	.	.	-	-	.	.	.
COCCn1c(SCC(=O)N2CCC(C)CC2)nc2ccccc2c1=O	-	-	-	-	-	-	.	.
COc1ccc(C2CC(c3cccs3)=NN2c2ccc(C=O)cc2)cc1 (stereo unspecified)	-	-	-	-	-	23	17	21
CC(C)(C)c1ccc(OCC(=O)Nc2ccc3c4c(cccc24)C(=O)NC3=O)cc1	-	-	-	-	-	19	-	-
CSc1nc(N)c(C#N)c(-c2ccc(Cl)cc2)c1C#N	-	-	-	-	-	11	-	-
COC(=O)c1ccc(NC(=O)C(=O)c2c[nH]c3ccccc23)cc1	.	.	.	-	-	.	.	.
COCCCNC(=O)C1CCN(C(=O)Nc2ccc(Cl)cc2)CC1	-	-	-	-	-	61	-	-
SMILES	Hsp70 act	S1P3 antagonist	S1P4 antagonist	HSF1 inh	HSF1 activator	S1P4 ag	S1P4 agonist cf	S1P1 ag
CCC(=O)Nc1ccc(-c2nc(-c3ccccc3)n(CC(=O)N3CCCCC3)n2)cc1	-	-	-	-	-	-	.	.
Cc1ccc(NC(=O)c2oc3ccc(S(=O)(=O)N4CCC5(CC4)OCCO5)cc3c2C)cc1C	-	-	-	-	-	49	-	-
Brc1ccc(-c2ccc(/C=N/Nc3nc4ccccc4[nH]3)o2)cc1	-	-	-	-	163.1	11.7	-	24.0
N=c1n(CCN2CCOCC2)c2ccccc2n1CC(=O)c1ccc(Cl)c(Cl)c1	-	-	-	-	-	-	.	.
Cc1cc(C)n(-c2ccc(C(=O)Nc3sccc3C(N)=O)cc2)n1	-	-	-	-	?	11.7	20.8	-
Nc1nc(Nc2ccc(Cl)cc2Cl)nc(C(F)(F)F)n1	-	-	-	.	.	30	27	-
COCCCNC(=O)C1CCC(CNS(=O)(=O)c2ccc3c(c2)CC(C)N3C(=O)C2CC2)CC1 (stereo unspecified)	.	.	.	-	-	.	.	.
CN(C)CCCNc1ccc(-c2nn(C)c(=O)c3ccccc23)cc1[N+](=O)[O-]	-	-	-	-	-	-	.	.
CCOc1ccc(-n2ccnc(SCC(=O)Nc3cccc(OC)c3)c2=O)cc1	.	.	.	-	-	.	.	.
COc1cc(NC(=O)c2cc([N+](=O)[O-])ccc2N2CCOCC2)ccc1NC(=O)c1ccco1	.	.	.	-	-	.	.	.
O=C(NCC1CCCO1)/C(=C/c1ccccc1)NC(=O)c1ccccc1 (stereo unspecified)	-	-	-	-	-	28	-	-
O=C(CCSCCc1ccccn1)Nc1ccc(Br)cn1	-	.	-	-	-	-	.	.
COc1ccc(OC)c(S(=O)(=O)Nc2ccc(O)c(Sc3ncn[nH]3)c2)c1	-	-	-	-	-	-	.	.
O=S(=O)(NCC1CCCO1)c1ccc(NS(=O)(=O)c2ccc(F)cc2)cc1 (stereo unspecified)	.	.	.	-	-	.	.	.
Cc1nn(C)cc1C(=O)Nc1cc(Oc2ccc(Cl)cc2)cc([N+](=O)[O-])c1	-	.	-	-	-	-	.	.
COc1ccc2cc(/C=N/NC(=O)c3ccc(CN(c4cccc(Cl)c4Cl)S(C)(=O)=O)cc3)c(Cl)nc2c1	-	-	-	-	-	42.6	-	-
CC(C)(C)c1ccc(C(=O)N2CCC(C(=O)NCc3ccncc3)CC2)cc1	-	-	-	-	-	16.4	-	-
O=C(CCCN1C(=O)/C(=C/c2ccccc2Cl)SC1=S)NNC(=O)c1ccccc1	-	-	-	-	-	18	-	-
Cc1ccc(C(=O)NCCc2nnc3ccc(SCC(=O)Nc4c(C)cc(C)cc4C)nn23)cc1	-	-	-	-	-	13	-	-
Cc1ccc(C(C(=O)NCc2ccco2)N(C(=O)CNC(=O)c2cccs2)c2c(C)cccc2C)cc1 (stereo unspecified)	-	-	-	-	-	81	-	-
C=CCn1c(SCC(=O)N(CCO)CCO)nc2sc3c(c2c1=O)CCC3	.	.	.	-	-	.	.	.
COc1cccc(NC(=O)Cn2nnc(C(=O)Nc3ccccc3)c2N)c1	-	.	-	-	-	-	.	.

Compound activity deposited in PubChem BioAssay by several laboratories.
